From PubChem BioAssay (NCATS)
Records with an inconclusive call do not appear. Calls of active or inactive are those of the source. Calls come from the whole dose curve; as a rule, active = well fitted curve in the direction sought with a large enough effect; inconclusive = small, poorly fitted or top-dose-only effect, or another doubt; inactive = no such curve, though single readings can be large; an effect the other way counts as inactive or inconclusive.

target: Luciferin 4-monooxygenase (Photinus pyralis) (UniProt P08659); assay: Primary firefly luciferase (FLuc) qHTS assay for identification of artifact compounds. (AID 1845220); conditions: purified firefly luciferase, luminescence, 5 min; series mostly up to 54.1 µM; activity change, negative = inhibition: at the top concentration; note: nearly all actives have a fitted effect of over 60% in size;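 for activity change, negative = inhibition: plate controls were DMSO vehicle for no effect and no enzyme for full effect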
In short: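 Reaction readout was CCD-imaged luminescence, taken 5 min after adding 10 nM purified firefly enzyme to compound-treated wells holding 10 uM luciferin and ATP in pH 7.6 buffer.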
Potency is the fitted concentration of half-maximal effect.

Row | SMILES | outcome | activity change, negative = inhibition | Potency
1 | CC(C)(C)c1ccc(NC(=O)N2CCN(c3ncccc3Cl)CC2)cc1 | inactive |  | 
2 | O=C(Nc1ccccc1)N1CCC(Cc2cnc3ccccc3c2)CC1 |  | -0.313% (inactive) | 
3 | C=C1C(=O)O[C@H]2C[C@@H](C)[C@@H]3CCC(=O)[C@@]3(C)C[C@H]12 |  | -2.7% (inactive) | 
4 | C=C1C(=O)OC2/C=C(\C)CC3C=C(CC/C=C(\C)CCC12)C(=O)O3 (stereo not drawn) | inactive |  | 
5 | COc1cc(C(C)=O)c(OC)c2c1OC(C)(C)C=C2 |  | -5.84% (inactive) | 
6 | C=CCc1ccc(OC(C)Cc2ccc(OC)c(OC)c2)c(OC)c1 (stereo not drawn) |  | -2.47% (inactive) | 
7 | C=C1C(=O)O[C@@H]2[C@H]3C(C)=CC(=O)C3=C(C)CC[C@@H]12 |  | -6.57% (inactive) | 
8 | Cc1ccc(OC[C@H](O)[C@H](C)NC(C)C)c2c1CCC2 | inactive |  | 
9 | O=C(NCCCn1ccnc1)c1cc(-c2ccco2)on1 |  | -3.2% (inactive) | 
10 | O=C(COc1ccc2ccccc2c1Br)Nc1cccnc1 |  |  | 6.01 µM (active)
11 | CC(=O)O[C@@H]1CC2C(/C=C(\C)C(=O)[C@@]3(O)C[C@@H](C)[C@H](OC(=O)c4ccccc4)C3/C=C/1C)C2(C)C (stereo partly drawn) |  | -1.28% [at 25.7 µM] (inactive) | 
12 | C/C=C(/C)C(=O)O[C@@H]1C[C@@H](OC(=O)CC(C)C)C2(C)C3C(=O)C=C(C)C2C3C1(C)C (stereo partly drawn) | inactive [at 25.7 µM] |  | 
13 | C=C(C)C(=O)OC1CC2(C)OC(=CC2=O)C(=C)CC2OC(=O)C(=C)C12 (stereo not drawn) | inactive |  | 
14 | C/C=C(/C)C(=O)OC1C=C2C3C(C)C(C)C(OC(=O)C(C)C(C)O)CC3(C)CCC2(C)C2(C)CC(OC(C)=O)C3C(C)(C)C(O)C(=O)CC3(C)C12 (stereo not drawn) |  | -1.61% [at 25.7 µM] (inactive) | 
15 | C=C1C(=O)O[C@@H]2C[C@H](C)C3=CC(=O)[C@H](O)[C@@]3(C)C[C@H]12 | inactive |  | 
16 | C=CC(=O)Nc1cccc(Nc2nc(Nc3ccc(NC4CN(CCF)C4)cc3OC)ncc2C(F)(F)F)c1 | inactive |  | 
17 | O=C(O)c1ccc(S(=O)(=O)N(Cc2ccc(OC(F)(F)F)cc2)c2ncc(C(F)(F)F)cc2Cl)cc1 |  | 0.577% (inactive) | 
18 | O=C(NC[C@H]1CN(c2ccc(N3CCOCC3=O)cc2)C(=O)O1)c1ccc(Cl)s1 | inactive |  | 
19 | C=CC(=O)Nc1cc(-n2c(=O)ccc3cnc4ccc(-c5ccc(NS(C)(=O)=O)cc5)cc4c32)ccc1C |  | -2.71% (inactive) | 
20 | Cn1cc(-c2ccc(S(=O)(=O)n3ccc(/C=C/C(=O)Nc4ccccc4N)c3)cc2)cn1 |  | -5.41% (inactive) | 

Row | SMILES | outcome | activity change, negative = inhibition | Potency
21 | O=C(Nc1ccnc(NC(=O)C2CC2)c1)c1c(Cl)cccc1Cl |  | 0.437% (inactive) | 
22 | C[C@@H]1O[C@@H](O[C@H]2[C@@H](OC(=O)[C@]34CCC(C)(C)CC3C3=CCC5[C@@]6(C)C[C@H](O)[C@H](O[C@@H]7O[C@H](CO)[C@@H](O)[C@H](O)[C@H]7O[C@@H]7OC[C@@H](O)[C@H](O)[C@H]7O)[C@@](C)(C(=O)O)C6CC[C@@]5(C)[C@]3(C)CC4)OC[C@H](O)[C@@H]2O)[C@H](O)[C@H](O)[C@H]1O[C@@H]1OC[C@@H](O)[C@H](O)[C@H]1O (stereo partly drawn) | inactive [at 11.6 µM] |  | 
23 | O=S(=O)(c1ccccc1)N(CC(F)(F)F)c1ccc(C(O)(C(F)(F)F)C(F)(F)F)cc1 |  | 1.5% (inactive) | 
24 | FC(F)(F)c1ccc(/C=C/c2nc(COc3ccc(CCCCn4ccnn4)cc3)co2)cc1 | inactive |  | 
25 | CC(=O)OC(C)(C)/C=C/C(=O)[C@](C)(O)[C@H]1C(O)C[C@@]2(C)[C@@H]3CC=C4[C@@H](C=C(O[C@@H]5O[C@H](CO)[C@@H](O)[C@H](O)[C@H]5O)C(=O)C4(C)C)[C@]3(C)C(=O)C[C@]12C (stereo partly drawn) | inactive [at 25.7 µM] |  | 
26 | Cc1ccc(S(=O)(=O)N2CCC[C@H]2c2ccc(F)cc2)cc1 |  | -1.2% (inactive) | 
27 | C=C1C(=O)OC2C(OC(=O)C=C(C)C)C(C)=C3C(=O)C=C(C)C3C(O)C12 (stereo not drawn) |  | 2.95% (inactive) | 
28 | Nc1c(S(=O)(=O)c2ccccc2)c2nc3ccccc3nc2n1-c1ccc(F)cc1 | inactive |  | 
29 | N#Cc1cccc(C(=O)Nc2cc(-c3ccccc3)nn2-c2ccccc2)c1 |  | -16.6% (inactive) | 
30 | Cc1ccc(C(=O)Nc2ccc(CN3CCN(C)CC3)c(C(F)(F)F)c2)cc1C#Cc1cnc2[nH]ncc2c1 |  |  | 23.9 µM (active)
31 | O=C(Nc1ccc(C(F)(F)F)cn1)N1CCN(c2ncccc2C(F)(F)F)CC1 | inactive |  | 
32 | CC1=C(C(=O)Nc2cc(Cl)ccc2Cl)C(c2ccco2)C2=C(CCCC2=O)N1 (stereo not drawn) |  | 0.845% (inactive) | 
33 | COc1ccc(C(=O)Nc2c(Cl)cncc2Cl)cc1OC1CCCC1 |  | -1.92% (inactive) | 
34 | C=C1CC[C@@H](O)[C@]2(C)C[C@H]3OC(=O)C(=C)[C@H]3CC12 (stereo partly drawn) |  | 3.73% (inactive) | 
35 | O=S(=O)(c1ccc(Cl)cc1)N1CCN(c2ccnc3cc(Cl)ccc23)CC1 | inactive |  | 
36 | C=C1CCC2C(C)(C(=O)O)CCCC2(C)C1CCC1=CCOC1=O (stereo not drawn) |  | 0.982% (inactive) | 
37 | NC(=O)c1nc(Nc2ccccc2)sc1NC(=O)C1CCCCC1 | inactive |  | 
38 | COc1cc2ncnc(Oc3ccc(CC(=O)Nc4cnn(C(C)C)c4)cc3)c2cc1OC |  | -3.89% (inactive) | 
39 | COC1=CC(=O)C=C(C)C12Oc1c(Cl)c(OC)cc(OC)c1C2=O (stereo not drawn) |  | 1.61% (inactive) | 

test system: not listed separately; assay: Primary fluorescence-based thiol-reactive (MSTI) qHTS assay for identification of artifact compounds. (AID 1845221); conditions: MSTI thiol-reactivity probe, 1 h; series mostly up to 53.8 µM; activity change, negative = thiol reactive: at the top concentration; note: nearly all actives have a fitted effect of over 65% in size;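 for activity change, negative = thiol reactive: thiol-reactive compounds lower the probe fluorescence signal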
In short: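 First, 4 uM MSTI in 2% DMSO/PBS pH 7.4 was dispensed; next, compounds were added; then plates sat 1 h at room temperature without light. Finally, emission at 598 nm was recorded.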

Row | SMILES | activity change, negative = thiol reactive | Potency
40 | CC(C)(C)c1ccc(NC(=O)N2CCN(c3ncccc3Cl)CC2)cc1 | 32.6% (inactive) | 
41 | O=C(Nc1ccccc1)N1CCC(Cc2cnc3ccccc3c2)CC1 | 43.4% (inactive) | 
42 | C=C1C(=O)O[C@H]2C[C@@H](C)[C@@H]3CCC(=O)[C@@]3(C)C[C@H]12 | 30.4% (inactive) | 
43 | C=C1C(=O)OC2/C=C(\C)CC3C=C(CC/C=C(\C)CCC12)C(=O)O3 (stereo not drawn) | 33.1% (inactive) | 
44 | COc1cc(C(C)=O)c(OC)c2c1OC(C)(C)C=C2 | 7.29% (inactive) | 
45 | C=CCc1ccc(OC(C)Cc2ccc(OC)c(OC)c2)c(OC)c1 (stereo not drawn) | 4.09% (inactive) | 
46 | C=C1C(=O)O[C@@H]2[C@H]3C(C)=CC(=O)C3=C(C)CC[C@@H]12 | 26.4% (inactive) | 
47 | Cc1ccc(OC[C@H](O)[C@H](C)NC(C)C)c2c1CCC2 | 17.8% (inactive) | 
48 | O=C(NCCCn1ccnc1)c1cc(-c2ccco2)on1 | -19.4% (inactive) | 
49 | O=C(COc1ccc2ccccc2c1Br)Nc1cccnc1 | 73.5% (inactive) | 
50 | CC(=O)O[C@@H]1CC2C(/C=C(\C)C(=O)[C@@]3(O)C[C@@H](C)[C@H](OC(=O)c4ccccc4)C3/C=C/1C)C2(C)C (stereo partly drawn) | 27.2% [at 25.6 µM] (inactive) | 
51 | C/C=C(/C)C(=O)O[C@@H]1C[C@@H](OC(=O)CC(C)C)C2(C)C3C(=O)C=C(C)C2C3C1(C)C (stereo partly drawn) | 16.4% [at 25.6 µM] (inactive) | 
52 | C=C(C)C(=O)OC1CC2(C)OC(=CC2=O)C(=C)CC2OC(=O)C(=C)C12 (stereo not drawn) | 18.4% (inactive) | 
53 | C/C=C(/C)C(=O)OC1C=C2C3C(C)C(C)C(OC(=O)C(C)C(C)O)CC3(C)CCC2(C)C2(C)CC(OC(C)=O)C3C(C)(C)C(O)C(=O)CC3(C)C12 (stereo not drawn) | 6.27% [at 25.6 µM] (inactive) | 
54 | C=C1C(=O)O[C@@H]2C[C@H](C)C3=CC(=O)[C@H](O)[C@@]3(C)C[C@H]12 |  | 11.9 µM (active)
55 | C=CC(=O)Nc1cccc(Nc2nc(Nc3ccc(NC4CN(CCF)C4)cc3OC)ncc2C(F)(F)F)c1 |  | 2.38 µM (active)
56 | O=C(O)c1ccc(S(=O)(=O)N(Cc2ccc(OC(F)(F)F)cc2)c2ncc(C(F)(F)F)cc2Cl)cc1 | 113% (inactive) | 
57 | O=C(NC[C@H]1CN(c2ccc(N3CCOCC3=O)cc2)C(=O)O1)c1ccc(Cl)s1 | 65.9% (inactive) | 
58 | C=CC(=O)Nc1cc(-n2c(=O)ccc3cnc4ccc(-c5ccc(NS(C)(=O)=O)cc5)cc4c32)ccc1C | 98.8% (inactive) | 
59 | Cn1cc(-c2ccc(S(=O)(=O)n3ccc(/C=C/C(=O)Nc4ccccc4N)c3)cc2)cn1 | 224% (inactive) | 

Row | SMILES | activity change, negative = thiol reactive | Potency
60 | O=C(Nc1ccnc(NC(=O)C2CC2)c1)c1c(Cl)cccc1Cl | 64.2% (inactive) | 
61 | C[C@@H]1O[C@@H](O[C@H]2[C@@H](OC(=O)[C@]34CCC(C)(C)CC3C3=CCC5[C@@]6(C)C[C@H](O)[C@H](O[C@@H]7O[C@H](CO)[C@@H](O)[C@H](O)[C@H]7O[C@@H]7OC[C@@H](O)[C@H](O)[C@H]7O)[C@@](C)(C(=O)O)C6CC[C@@]5(C)[C@]3(C)CC4)OC[C@H](O)[C@@H]2O)[C@H](O)[C@H](O)[C@H]1O[C@@H]1OC[C@@H](O)[C@H](O)[C@H]1O (stereo partly drawn) | 151% [at 11.5 µM] (inactive) | 
62 | O=S(=O)(c1ccccc1)N(CC(F)(F)F)c1ccc(C(O)(C(F)(F)F)C(F)(F)F)cc1 | 64% (inactive) | 
63 | FC(F)(F)c1ccc(/C=C/c2nc(COc3ccc(CCCCn4ccnn4)cc3)co2)cc1 | 9.36% (inactive) | 
64 | CC(=O)OC(C)(C)/C=C/C(=O)[C@](C)(O)[C@H]1C(O)C[C@@]2(C)[C@@H]3CC=C4[C@@H](C=C(O[C@@H]5O[C@H](CO)[C@@H](O)[C@H](O)[C@H]5O)C(=O)C4(C)C)[C@]3(C)C(=O)C[C@]12C (stereo partly drawn) | 107% [at 25.6 µM] (inactive) | 
65 | Cc1ccc(S(=O)(=O)N2CCC[C@H]2c2ccc(F)cc2)cc1 | 38% (inactive) | 
66 | C=C1C(=O)OC2C(OC(=O)C=C(C)C)C(C)=C3C(=O)C=C(C)C3C(O)C12 (stereo not drawn) | 25.8% (inactive) | 
67 | Nc1c(S(=O)(=O)c2ccccc2)c2nc3ccccc3nc2n1-c1ccc(F)cc1 | 52.9% (inactive) | 
68 | N#Cc1cccc(C(=O)Nc2cc(-c3ccccc3)nn2-c2ccccc2)c1 | 343% (inactive) | 
69 | Cc1ccc(C(=O)Nc2ccc(CN3CCN(C)CC3)c(C(F)(F)F)c2)cc1C#Cc1cnc2[nH]ncc2c1 | 38.3% (inactive) | 
70 | O=C(Nc1ccc(C(F)(F)F)cn1)N1CCN(c2ncccc2C(F)(F)F)CC1 | 92.5% (inactive) | 
71 | CC1=C(C(=O)Nc2cc(Cl)ccc2Cl)C(c2ccco2)C2=C(CCCC2=O)N1 (stereo not drawn) | 46.8% (inactive) | 
72 | COc1ccc(C(=O)Nc2c(Cl)cncc2Cl)cc1OC1CCCC1 | 3.46% (inactive) | 
73 | C=C1CC[C@@H](O)[C@]2(C)C[C@H]3OC(=O)C(=C)[C@H]3CC12 (stereo partly drawn) | 69.8% (inactive) | 
74 | O=S(=O)(c1ccc(Cl)cc1)N1CCN(c2ccnc3cc(Cl)ccc23)CC1 | 31.4% (inactive) | 
75 | C=C1CCC2C(C)(C(=O)O)CCCC2(C)C1CCC1=CCOC1=O (stereo not drawn) | 12.1% (inactive) | 
76 | NC(=O)c1nc(Nc2ccccc2)sc1NC(=O)C1CCCCC1 |  | 1.68 µM (active)
77 | COc1cc2ncnc(Oc3ccc(CC(=O)Nc4cnn(C(C)C)c4)cc3)c2cc1OC | -23% (inactive) | 
78 | COC1=CC(=O)C=C(C)C12Oc1c(Cl)c(OC)cc(OC)c1C2=O (stereo not drawn) | 37.3% (inactive) | 
